The whole screen tested about 5,500 compounds, of which about 2,000 (36%) were called active. About 18% were inconclusive and are not listed. Cut-off read from the data, not from the text of the source: active = normalized growth mostly below about 0.91 (no sharp cut-off); inconclusive = no clear call, values can overlap the other calls; inactive = mostly above about 0.92. The list shows a part of the results.
Test: chemical genetic growth profiling, strain panel (AID 1159580);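 note: tested at 20 µM; growth read once vehicle control cultures reached saturation at 30 °C; 1 = growth at the plate median or of vehicle wells; lower values mean less growth of the strain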
Settings: growth OD

Measured: normalized growth

O=C(O)c1c2ccccc2cc2ccccc12
inactive: S. cerevisiae deletion strains, locus YJR043C, strain POL32, active compounds read low 1.04 | S. cerevisiae deletion strains, locus YJR075W, strain HOC1, active compounds read low 1.01 | S. cerevisiae deletion strains, locus YKL009W, strain mrt4, active compounds read low 0.989 | S. cerevisiae deletion strains, locus YKL068W, active compounds read low 0.971 | S. cerevisiae deletion strains, locus YKL085W, strain MDH1 (second series), active compounds read low 0.958 | S. cerevisiae deletion strains, locus YKL085W, strain MDH1, active compounds read low 0.958 | S. cerevisiae deletion strains, locus YKL160W, strain elf1, active compounds read low 0.991 | S. cerevisiae deletion strains, locus YKL190W, strain CNB1, active compounds read low 1.02 | S. cerevisiae deletion strains, locus YKR001C, strain vps1, active compounds read low 0.981 | S. cerevisiae deletion strains, locus YKR026C, strain gcn3, active compounds read low 1 | S. cerevisiae deletion strains, locus YKR091W, strain srl3, active compounds read low 0.986 | S. cerevisiae deletion strains, locus YLL001W, strain dnm1, active compounds read low 1 | S. cerevisiae deletion strains, locus YLL026W, active compounds read low 0.996 | S. cerevisiae deletion strains, locus YLL041C, strain sdh2, active compounds read low 0.992 | S. cerevisiae deletion strains, locus YLR027C, strain aat2, active compounds read low 0.999 | S. cerevisiae deletion strains, locus YLR039C, strain RIC1, active compounds read low 1.04 | S. cerevisiae deletion strains, locus YLR058C, strain SHM2, active compounds read low 1.02 | S. cerevisiae deletion strains, locus YLR102C, strain apc9, active compounds read low 0.983 | S. cerevisiae deletion strains, locus YLR221C, strain rsa3, active compounds read low 0.973 | S. cerevisiae deletion strains, locus YLR258W, strain gsy2, active compounds read low 0.992 | S. cerevisiae deletion strains, locus YLR262C, strain YPT6 (second series), active compounds read low 0.976 | S. cerevisiae deletion strains, locus YLR262C, strain YPT6, active compounds read low 1.03 | S. cerevisiae deletion strains, locus YLR268W, strain sec22, active compounds read low 0.986 | S. cerevisiae deletion strains, locus YLR320W, strain mms22, active compounds read low 1 | S. cerevisiae deletion strains, locus YLR330W, strain CHS5, active compounds read low 1.02 | S. cerevisiae deletion strains, locus YLR342W, strain FKS1 (second series), active compounds read low 0.971 | S. cerevisiae deletion strains, locus YLR342W, strain FKS1, active compounds read low 1 | S. cerevisiae deletion strains, locus YLR357W, strain rsc2, active compounds read low 1.06 | S. cerevisiae deletion strains, locus YLR370C, strain arc18, active compounds read low 0.998 | S. cerevisiae deletion strains, locus YLR371W, strain rom2, active compounds read low 0.992 | S. cerevisiae deletion strains, locus YLR384C, strain iki3, active compounds read low 0.992 | S. cerevisiae deletion strains, locus YLR418C, strain cdc73, active compounds read low 0.96 | S. cerevisiae deletion strains, locus YML016C, strain PPZ1, active compounds read low 1.01 | S. cerevisiae deletion strains, locus YML032C, strain rad52, active compounds read low 0.954 | S. cerevisiae deletion strains, locus YML120C, strain ndi1, active compounds read low 0.965 | S. cerevisiae deletion strains, locus YML124C, strain tub3, active compounds read low 0.985 | S. cerevisiae deletion strains, locus YMR058W, strain fet3, active compounds read low 1.01 | S. cerevisiae deletion strains, locus YMR078C, strain ctf18, active compounds read low 0.974 | S. cerevisiae deletion strains, locus YMR125W, strain sto1, active compounds read low 1.03 | S. cerevisiae deletion strains, locus YMR129W, active compounds read low 0.987 | S. cerevisiae deletion strains, locus YMR205C, strain PFK2, active compounds read low 1.01 | S. cerevisiae deletion strains, locus YMR223W, strain ubp8, active compounds read low 0.962 | S. cerevisiae deletion strains, locus YMR231W, strain pep5, active compounds read low 0.979 | S. cerevisiae deletion strains, locus YMR263W, strain SAP30, active compounds read low 1.02 | S. cerevisiae deletion strains, locus YMR307W, strain GAS1, active compounds read low 1.13 | S. cerevisiae deletion strains, locus YNL067W, strain RPL9B, active compounds read low 1.02 | S. cerevisiae deletion strains, locus YNL071W, strain lat1, active compounds read low 0.948 | S. cerevisiae deletion strains, locus YNL128W, strain TEP1, active compounds read low 1.02 | S. cerevisiae deletion strains, locus YNL153C, strain GIM3, active compounds read low 1.02 | S. cerevisiae deletion strains, locus YNL209W, strain ssb2, active compounds read low 1 | S. cerevisiae deletion strains, locus YNL233W, strain BNI4, active compounds read low 1.02 | S. cerevisiae deletion strains, locus YNL248C, strain rpa49, active compounds read low 0.993 | S. cerevisiae deletion strains, locus YNL250W, strain rad50, active compounds read low 0.965 | S. cerevisiae deletion strains, locus YNL271C, strain bni1, active compounds read low 0.949 | S. cerevisiae deletion strains, locus YNL298W, strain CLA4, active compounds read low 0.948 | S. cerevisiae deletion strains, locus YNL307C, strain MCK1, active compounds read low 0.969 | S. cerevisiae deletion strains, locus YNL322C, strain KRE1 (second series), active compounds read low 0.998 | S. cerevisiae deletion strains, locus YNL322C, strain KRE1, active compounds read low 1.02 | S. cerevisiae deletion strains, locus YNR049C, strain mso1, active compounds read low 1.01 | S. cerevisiae deletion strains, locus YNR052C, strain pop2, active compounds read low 0.982 | S. cerevisiae deletion strains, locus YOL006C, strain TOP1, active compounds read low 0.989 | S. cerevisiae deletion strains, locus YOL012C, strain htz1 0.952 | S. cerevisiae deletion strains, locus YOL147C, strain pex11, active compounds read low 0.986 | S. cerevisiae deletion strains, locus YOR001W, strain rrp6, active compounds read low 0.957 | S. cerevisiae deletion strains, locus YOR061W, strain CKA2, active compounds read low 1.01 | S. cerevisiae deletion strains, locus YOR069W, strain VPS5, active compounds read low 1.01 | S. cerevisiae deletion strains, locus YOR070C, strain gyp1, active compounds read low 0.999 | S. cerevisiae deletion strains, locus YOR080W, strain dia2, active compounds read low 1.01 | S. cerevisiae deletion strains, locus YOR083W, strain WHI5, active compounds read low 0.915 | S. cerevisiae deletion strains, locus YOR106W, strain vam3, active compounds read low 0.95 | S. cerevisiae deletion strains, locus YOR136W, strain idh2, active compounds read low 0.978 | S. cerevisiae deletion strains, locus YOR144C, strain elg1, active compounds read low 0.987 | S. cerevisiae deletion strains, locus YOR184W, strain ser1, active compounds read low 0.965 | S. cerevisiae deletion strains, locus YOR265W, strain rbl2, active compounds read low 0.996 | S. cerevisiae deletion strains, locus YOR270C, strain vph1, active compounds read low 0.973 | S. cerevisiae deletion strains, locus YOR290C, strain snf2, active compounds read low 0.999 | S. cerevisiae deletion strains, locus YOR316C, strain cot1, active compounds read low 0.983 | S. cerevisiae deletion strains, locus YPL051W, strain arl3, active compounds read low 0.982 | S. cerevisiae deletion strains, locus YPL055C, strain LGE1, active compounds read low 1.03 | S. cerevisiae deletion strains, locus YPL078C, strain atp4, active compounds read low 1 | S. cerevisiae deletion strains, locus YPL106C, strain sse1, active compounds read low 0.947 | S. cerevisiae deletion strains, locus YPL240C, strain hsp82, active compounds read low 0.994 | S. cerevisiae deletion strains, locus YPL241C, strain CIN2, active compounds read low 0.982 | S. cerevisiae deletion strains, locus YPR119W, strain clb2, active compounds read low 0.979 | S. cerevisiae deletion strains, locus YPR141C, strain kar3, active compounds read low 0.948 | S. cerevisiae deletion strains, locus YPR163C, strain tif3, active compounds read low 0.984 | S. cerevisiae deletion strains, locus YPR167C, strain met16, active compounds read low 0.987 | S. cerevisiae deletion strains, strain wtn01, active compounds read low 0.987 | S. cerevisiae strains, strain wild type, active compounds read low 1.01

Reference: PubChem BioAssay AID1159580 (chemical genetic matrix, 2015)
